Measurements published in PubChem BioAssay AID1159580 (chemical genetic matrix, 2015).
Values joined by “and” are separate entries in the source; they are usually repeats but may differ in a detail not shown here. Equal entries are not always repeated. Hit rate of the full screen: of about 5,500 compounds, about 2,000 (36%) were called active. About 18% were inconclusive and are not listed. No stated cut-off is given here; in the data, active means normalized growth mostly below about 0.91 (no sharp cut-off); inconclusive means no clear call, values can overlap the other calls; inactive means mostly above about 0.92. Some of the results follow.

Assay: chemical genetic growth profiling, strain panel (AID 1159580);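 further: tested at 20 µM; growth read once vehicle control cultures reached saturation at 30 °C; 1 = growth at the plate median or of vehicle wells; lower values mean less growth of the strain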
Conditions: S. cerevisiae deletion strains, growth OD

Measured: normalized growth

NC(=O)NC1NC(=O)NC1=O (configuration not stated)
inactive: locus YAL013W, strain DEP1, active compounds read low 0.994 | locus YAL021C, strain ccr4, active compounds read low 0.995 | locus YAL026C, strain drs2, active compounds read low 1 | locus YAL030W, strain snc1, active compounds read low 0.999 | locus YBL061C, strain skt5, active compounds read low 1 | locus YBR009C, strain hhf1, active compounds read low 0.999 | locus YBR021W, strain FUR4, active compounds read low 0.996 | locus YBR023C, strain chs3, active compounds read low 1 | locus YBR171W, strain sec66, active compounds read low 1.01 | locus YBR229C, strain ROT2, active compounds read low 0.987 | locus YBR231C, strain swc5, active compounds read low 0.996 | locus YBR279W, strain paf1, active compounds read low 1.01 | locus YCL011C, strain gbp2, active compounds read low 1.01 | locus YCL016C, strain dcc1, active compounds read low 1 | locus YCL029C, strain bik1, active compounds read low 0.976 | locus YCL061C, strain MRC1, active compounds read low 0.995 | locus YCL069W, strain vba3, active compounds read low 1.01 | locus YCR088W, strain abp1, active compounds read low 0.995 | locus YDL005C, strain med2, active compounds read low 1 | locus YDL035C, strain GPR1, active compounds read low 1.01 | locus YDL040C, strain nat1, active compounds read low 0.999 | locus YDL074C, strain BRE1, active compounds read low 1.01 | locus YDL101C, strain DUN1, active compounds read low 0.981 | locus YDL134C, strain PPH21, active compounds read low 0.982 | locus YDL185W, strain tfp1, active compounds read low 0.982 | locus YDL192W, strain arf1, active compounds read low 0.988 | locus YDR001C, strain nth1, active compounds read low 1.01 | locus YDR069C, strain doa4, active compounds read low 1 | locus YDR101C, strain arx1, active compounds read low 0.98 | locus YDR137W, strain rgp1, active compounds read low 0.991 | locus YDR150W, strain NUM1, active compounds read low 0.998 | locus YDR159W, strain sac3, active compounds read low 0.995 | locus YDR162C, strain NBP2, active compounds read low 0.992 | locus YDR195W, strain ref2 0.998 | locus YDR297W, strain sur2, active compounds read low 1.01 | locus YDR318W, strain mcm21, active compounds read low 0.986 | locus YDR334W, strain swr1, active compounds read low 1 | locus YDR335W, strain msn5, active compounds read low 1.01 | locus YDR388W, active compounds read low 0.979 | locus YDR392W, strain spt3, active compounds read low 0.958 | locus YDR502C, strain sam2, active compounds read low 1.02 | locus YEL003W, strain gim4, active compounds read low 1.01 | locus YEL037C, strain rad23, active compounds read low 1.01 | locus YEL061C, strain CIN8 (second series), active compounds read low 1.01 | locus YEL061C, strain CIN8, active compounds read low 1 | locus YER015W, strain faa2, active compounds read low 1 | locus YER016W, strain bim1, active compounds read low 1.01 | locus YER110C, active compounds read low 0.979 | locus YER111C, strain swi4, active compounds read low 1.01 | locus YER155C, strain BEM2 (second series), active compounds read low 1.01 | locus YER155C, strain BEM2, active compounds read low 0.997 | locus YER167W, strain BCK2, active compounds read low 1 | locus YFR010W, strain ubp6, active compounds read low 1.01 | locus YGL078C, strain dbp3, active compounds read low 0.989 | locus YGL086W, strain mad1, active compounds read low 0.999 | locus YGL167C, strain pmr1, active compounds read low 1 | locus YGL173C, strain kem1, active compounds read low 1 | locus YGL227W, strain vid30, active compounds read low 1 | locus YGL240W, strain doc1, active compounds read low 0.996 | locus YGL248W, strain PDE1, active compounds read low 0.986 | locus YGL253W, strain hxk2, active compounds read low 1 | locus YGR078C, strain PAC10, active compounds read low 0.987 | locus YGR135W, strain pre9, active compounds read low 0.998 | locus YGR229C, strain SMI1, active compounds read low 1.01 | locus YGR252W, strain gcn5, active compounds read low 1.13 | locus YHR013C, strain ard1, active compounds read low 1.01 | locus YHR027C, strain rpn1, active compounds read low 1 | locus YHR030C, strain SLT2, active compounds read low 0.994 and 1.03 | locus YHR079C, strain IRE1 (second series), active compounds read low 0.972 | locus YHR079C, strain IRE1, active compounds read low 1.02 | locus YHR094C, strain hxt1, active compounds read low 0.983 | locus YHR129C, strain ARP1, active compounds read low 0.983 | locus YHR142W, strain chs7, active compounds read low 1.01 | locus YHR200W, strain rpn10, active compounds read low 0.988 | locus YIL066C, strain RNR3, active compounds read low 0.994 | locus YIL073C, strain SPO22, active compounds read low 0.998 | locus YIL125W, strain kgd1, active compounds read low 0.999 | locus YIR030C, strain dcg1, active compounds read low 0.984 | locus YJL092W, strain hpr5, active compounds read low 1 | locus YJL095W, strain BCK1 (second series), active compounds read low 1 | locus YJL095W, strain BCK1, active compounds read low 0.98 and 1.03 | locus YJL115W, strain asf1, active compounds read low 0.997 | locus YJL129C, strain trk1, active compounds read low 0.997 | locus YJL134W, strain LCB3, active compounds read low 0.991 | locus YJL154C, strain vps35, active compounds read low 1.01 | locus YJL164C, strain tpk1, active compounds read low 1 | locus YJL166W, strain qcr8, active compounds read low 0.993 | locus YJL168C, strain set2, active compounds read low 0.98 | locus YJL187C, strain SWE1 (second series), active compounds read low 0.979 | locus YJL187C, strain SWE1, active compounds read low 1 | locus YJR043C, strain POL32, active compounds read low 0.979 | locus YJR066W, strain TOR1, active compounds read low 0.984
